Test results as given in PubChem BioAssay (NCATS).

Assay: qHTS profiling of the MIPE4 collection as inhibitors of Plasmodium falciparum (DD2) proliferation (Rep 2) (AID 743346)
Conditions: P. falciparum Dd2 in erythrocytes, SYBR Green DNA, 72 h; at 28.5 µM unless noted
Outline: (§1)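 Erythrocytes infected with P. falciparum (0.3% parasitemia, 2.5% hematocrit) incubated with compounds 72 h at 37 C, 5% CO2. Lysis with saponin/Triton buffer containing SYBR Green I, overnight at room temperature in the dark; DNA fluorescence (485/535 nm) normalised to 0.29 uM artemisinin and DMSO.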
With `CC(C)c1onc(-c2c(Cl)cccc2Cl)c1COc1ccc(C=Cc2cccc(C(=O)O)c2)c(Cl)c1` the parasite growth, % of control (lower = inhibition) was 53.3%.
`O=C1NC(=O)C(=Cc2ccc(-c3ccc(F)cc3O)o2)S1` gave a parasite growth, % of control (lower = inhibition) of 61.3%.
With `C#C[C@]1(O)CC[C@H]2[C@H]3CCc4cc(OC)ccc4[C@H]3CC[C@@]21C` the parasite growth, % of control (lower = inhibition) was 90.2%.
Work on `CCC(=O)OCC(=O)[C@@]1(OC(=O)CC)[C@@H](C)C[C@@H]2[C@H]3CCC4=CC(=O)C=C[C@]4(C)[C@@]3(F)[C@@H](O)C[C@@]21C` yielded a parasite growth, % of control (lower = inhibition) of 39.1%.
In the case of `CNC(=O)c1cc(COc2nnc(Nc3ccc(Cl)cc3)c3ccoc23)ccn1`, the parasite growth, % of control (lower = inhibition) is reported as 52.9%.
With `CC(C)(C)c1nc(-c2cccc(NS(=O)(=O)c3c(F)cccc3F)c2F)c(-c2ccnc(N)n2)s1` the parasite growth, % of control (lower = inhibition) was 35%.
In the case of `CC(C)C[C@@H](C(=O)N[C@H](C(=O)OC1CCCC1)c1ccccc1)[C@H](O)C(=O)NO`, the parasite growth, % of control (lower = inhibition) is reported as 29%.
`COC1CCC(C(=O)c2ccc3nc4c(cc3c2)CCCO4)CC1` (centres undefined) gave a parasite growth, % of control (lower = inhibition) of 15.9%.
`CC(C)(O)CC(=O)NCCn1ccc2ncnc(Nc3ccc(Oc4cccc(C(F)(F)F)c4)c(Cl)c3)c21` gave a parasite growth, % of control (lower = inhibition) of 23%.
`CC[C@H](NC(=O)[C@H](C)NC)C(=O)N1C[C@@H](O)C[C@H]1Cc1c(-c2[nH]c3cc(F)ccc3c2C[C@H]2C[C@H](O)CN2C(=O)[C@H](CC)NC(=O)[C@H](C)NC)[nH]c2cc(F)ccc12` gave a parasite growth, % of control (lower = inhibition) of 6.15%.
Molecule `C[C@H]1COC2=C1C(=O)C(=O)c1c2ccc2c1CCCC2(C)C` has a parasite growth, % of control (lower = inhibition) of 15.5%.
In the case of `Cn1cnc(-c2cc3nccc(Oc4ccc(NC(=S)NC(=O)Cc5ccccc5)cc4F)c3s2)c1`, the parasite growth, % of control (lower = inhibition) is reported as 28.5%.
In the case of `Fc1ccc(C(c2ccc(F)cc2)N2CCN(CC=Cc3ccccc3)CC2)cc1`, the parasite growth, % of control (lower = inhibition) is reported as 44.1%.
`Cc1c(-c2cccc3c(CCCOc4cccc5ccccc45)c(C(=O)O)n(Cc4cccnc4)c23)c(COc2ccc(N3CCN([S+](=O)([O-])N(C)C)CC3)cc2)nn1C` gave a parasite growth, % of control (lower = inhibition) of 15.4%.
With `COc1c(C)c2c(c(O)c1CC=C(C)CCC(=O)O)C(=O)OC2` the parasite growth, % of control (lower = inhibition) was 13.7%.
In the case of `N[C@@H](CC(=O)N1CCn2c(nnc2C(F)(F)F)C1)Cc1cc(F)c(F)cc1F`, the parasite growth, % of control (lower = inhibition) is reported as 84.5%.
`CN(C(Cc1ccc(OS(=O)(=O)c2cccc3cnccc23)cc1)C(=O)N1CCN(c2ccccc2)CC1)S(=O)(=O)c1cccc2cnccc12` (centres undefined) gave a parasite growth, % of control (lower = inhibition) of 10.8%.
`COc1cc(C=CC(=O)O)ccc1O` showed a parasite growth, % of control (lower = inhibition) of 98.9%.
Work on `Cc1ccc2c(=O)c3cccc(CC(=O)O)c3oc2c1C` yielded a parasite growth, % of control (lower = inhibition) of 76.8%.
Work on `COc1ccc2c(c1)c(C1=C(c3c[nH]c4ccccc34)C(=O)NC1=O)cn2CCCN(C)C` yielded a parasite growth, % of control (lower = inhibition) of 12.5%.
Work on `CCN(CC)CCCCNc1nc2cc(Cl)c(Cl)cc2nc1-c1ccc(-c2cccs2)s1` yielded a parasite growth, % of control (lower = inhibition) of 19.1%.
For `CC[C@]1(O)C[C@H]2CN(CCC3=c4ccccc4=N[C]3[C@@](C(=O)OC)(c3cc4c(cc3OC)N(C)[C@H]3[C@@](O)(C(N)=O)[C@H](O)[C@]5(CC)C=CCN6CC[C@]43[C@@H]65)C2)C1`, the parasite growth, % of control (lower = inhibition) was 35%.
For `O=S(=O)(NCCNCC=Cc1ccc(Br)cc1)c1cccc2cnccc12`, the parasite growth, % of control (lower = inhibition) was 35.5%.
In the case of `CNC(=O)[C@H](CC1=CN=C2C=CCC=C12)NC(=O)[C@@H](CC(=O)NO)CC(C)C`, the parasite growth, % of control (lower = inhibition) is reported as 26.7%.
`CN1CCN(c2cccc(Nc3nc4c(-c5ccc(S(C)(=O)=O)cc5)cccn4n3)c2)CC1` gave a parasite growth, % of control (lower = inhibition) of 11.4%.
Work on `C[C@@H](O[C@H]1OCCN(Cc2n[nH]c(=O)[nH]2)[C@@H]1c1ccc(F)cc1)c1cc(C(F)(F)F)cc(C(F)(F)F)c1` yielded a parasite growth, % of control (lower = inhibition) of 66.5%.
`CN(CC=CC#CC(C)(C)C)Cc1cccc2ccccc12` gave a parasite growth, % of control (lower = inhibition) of 14.9%.
`O=C1NC(=O)C(c2cnc3ccccn23)=C1c1cn2c3c(cccc13)CN(C(=O)N1CCOCC1)CC2` gave a parasite growth, % of control (lower = inhibition) of 59.2%.
In the case of `OCCn1cc(-c2ccc3c(c2)CCC3=NO)c(-c2ccncc2)n1`, the parasite growth, % of control (lower = inhibition) is reported as 74.7%.
With `CCC(C)SSc1ncc[nH]1` (centres undefined) the parasite growth, % of control (lower = inhibition) was 89.6%.
`Cc1ccccc1C(=O)c1ccc(Nc2ccc(Br)cc2N)cc1Cl` showed a parasite growth, % of control (lower = inhibition) of 40%.
In the case of `Fc1ccc(CNc2ncnc3ccc(F)cc23)cc1`, the parasite growth, % of control (lower = inhibition) is reported as 117%.

Assay: qHTS profiling of the MIPE4 collection as inhibitors of Plasmodium falciparum (HB3) proliferation (AID 743347);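 note: plate controls were DMSO vehicle wells for no effect and artemisinin wells for full effect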
Conditions: P. falciparum HB3 in erythrocytes, SYBR Green DNA, 72 h; at 28.5 µM unless noted
Outline: as §1
`CC(C)c1onc(-c2c(Cl)cccc2Cl)c1COc1ccc(C=Cc2cccc(C(=O)O)c2)c(Cl)c1` showed a growth, % of control of 67.3%.
In the case of `O=C1NC(=O)C(=Cc2ccc(-c3ccc(F)cc3O)o2)S1`, the growth, % of control is reported as 34.2%.
With `COc1cc2nccc(Oc3ccc(NC(=O)Nc4ccc(F)cc4F)c(F)c3)c2cc1OC` the growth, % of control was 9.7%.
Work on `C#C[C@]1(O)CC[C@H]2[C@H]3CCc4cc(OC)ccc4[C@H]3CC[C@@]21C` yielded a growth, % of control of 87.7%.
`CCC(=O)OCC(=O)[C@@]1(OC(=O)CC)[C@@H](C)C[C@@H]2[C@H]3CCC4=CC(=O)C=C[C@]4(C)[C@@]3(F)[C@@H](O)C[C@@]21C` showed a growth, % of control of 48.2%.
`CNC(=O)c1cc(COc2nnc(Nc3ccc(Cl)cc3)c3ccoc23)ccn1` gave a growth, % of control of 48.2%.
For `CC(C)(C)c1nc(-c2cccc(NS(=O)(=O)c3c(F)cccc3F)c2F)c(-c2ccnc(N)n2)s1`, the growth, % of control was 10.3%.
For `CC(C)C[C@@H](C(=O)N[C@H](C(=O)OC1CCCC1)c1ccccc1)[C@H](O)C(=O)NO`, the growth, % of control was 7.8%.
Work on `COC1CCC(C(=O)c2ccc3nc4c(cc3c2)CCCO4)CC1` (centres undefined) yielded a growth, % of control of 11.8%.
With `CC(C)(O)CC(=O)NCCn1ccc2ncnc(Nc3ccc(Oc4cccc(C(F)(F)F)c4)c(Cl)c3)c21` the growth, % of control was 9.01%.
In the case of `CC[C@H](NC(=O)[C@H](C)NC)C(=O)N1C[C@@H](O)C[C@H]1Cc1c(-c2[nH]c3cc(F)ccc3c2C[C@H]2C[C@H](O)CN2C(=O)[C@H](CC)NC(=O)[C@H](C)NC)[nH]c2cc(F)ccc12`, the growth, % of control is reported as 6.85%.
`C[C@H]1COC2=C1C(=O)C(=O)c1c2ccc2c1CCCC2(C)C` gave a growth, % of control of 9.95%.
`Cn1cnc(-c2cc3nccc(Oc4ccc(NC(=S)NC(=O)Cc5ccccc5)cc4F)c3s2)c1` showed a growth, % of control of 12%.
Work on `Fc1ccc(C(c2ccc(F)cc2)N2CCN(CC=Cc3ccccc3)CC2)cc1` yielded a growth, % of control of 5.16%.
For `Cc1c(-c2cccc3c(CCCOc4cccc5ccccc45)c(C(=O)O)n(Cc4cccnc4)c23)c(COc2ccc(N3CCN([S+](=O)([O-])N(C)C)CC3)cc2)nn1C`, the growth, % of control was 4.06%.
`COc1c(C)c2c(c(O)c1CC=C(C)CCC(=O)O)C(=O)OC2` showed a growth, % of control of 7.33%.
`N[C@@H](CC(=O)N1CCn2c(nnc2C(F)(F)F)C1)Cc1cc(F)c(F)cc1F` gave a growth, % of control of 104%.
Molecule `CN(C(Cc1ccc(OS(=O)(=O)c2cccc3cnccc23)cc1)C(=O)N1CCN(c2ccccc2)CC1)S(=O)(=O)c1cccc2cnccc12` (centres undefined) has a growth, % of control of 8.15%.
Molecule `COc1cc(C=CC(=O)O)ccc1O` has a growth, % of control of 82.4%.
Molecule `CCC(=C(CC)c1ccc(O)cc1)c1ccc(O)cc1` has a growth, % of control of 90.8%.
`Cc1ccc2c(=O)c3cccc(CC(=O)O)c3oc2c1C` showed a growth, % of control of 101%.
With `COc1ccc2c(c1)c(C1=C(c3c[nH]c4ccccc34)C(=O)NC1=O)cn2CCCN(C)C` the growth, % of control was 5.22%.
Work on `CCN(CC)CCCCNc1nc2cc(Cl)c(Cl)cc2nc1-c1ccc(-c2cccs2)s1` yielded a growth, % of control of 5.94%.
Molecule `CC[C@]1(O)C[C@H]2CN(CCC3=c4ccccc4=N[C]3[C@@](C(=O)OC)(c3cc4c(cc3OC)N(C)[C@H]3[C@@](O)(C(N)=O)[C@H](O)[C@]5(CC)C=CCN6CC[C@]43[C@@H]65)C2)C1` has a growth, % of control of 17.4%.
With `CN[C@@H](C)[C@H]1[C@H](O)C[C@@]2(C)[C@@H]3CC[C@H]4C(C)(C)[C@@H](NC)CC[C@@]45C[C@@]35CC[C@]12C` the growth, % of control was 13.3%.
For `O=S(=O)(NCCNCC=Cc1ccc(Br)cc1)c1cccc2cnccc12`, the growth, % of control was 33.3%.
In the case of `CNC(=O)[C@H](CC1=CN=C2C=CCC=C12)NC(=O)[C@@H](CC(=O)NO)CC(C)C`, the growth, % of control is reported as 18.7%.
`CN1CCN(c2cccc(Nc3nc4c(-c5ccc(S(C)(=O)=O)cc5)cccn4n3)c2)CC1` showed a growth, % of control of 10.2%.
With `COc1nccc(-c2c(-c3ccc(F)cc3)ncn2C2CCNCC2)n1` the growth, % of control was 35.6%.
For `C[C@@H](O[C@H]1OCCN(Cc2n[nH]c(=O)[nH]2)[C@@H]1c1ccc(F)cc1)c1cc(C(F)(F)F)cc(C(F)(F)F)c1`, the growth, % of control was 34.2%.
In the case of `CN(CC=CC#CC(C)(C)C)Cc1cccc2ccccc12`, the growth, % of control is reported as 14.6%.
For `O=C1NC(=O)C(c2cnc3ccccn23)=C1c1cn2c3c(cccc13)CN(C(=O)N1CCOCC1)CC2`, the growth, % of control was 54.5%.
`COc1ccc2cc1Oc1ccc(cc1)C[C@H]1c3cc(c(OC)cc3CCN1C)Oc1c(OC)c(OC)cc3c1[C@H](C2)N(C)CC3` gave a growth, % of control of 13.9%.
In the case of `OCCn1cc(-c2ccc3c(c2)CCC3=NO)c(-c2ccncc2)n1`, the growth, % of control is reported as 89.4%.
`CCC(C)SSc1ncc[nH]1` (centres undefined) gave a growth, % of control of 92.3%.
Work on `Cc1ccccc1C(=O)c1ccc(Nc2ccc(Br)cc2N)cc1Cl` yielded a growth, % of control of 28.4%.
`Fc1ccc(CNc2ncnc3ccc(F)cc23)cc1` showed a growth, % of control of 630%.
